PubChem BioAssay (NCI)
Compounds without any hit were thinned out: in the full panel of roughly 83,000, 20% have a hit.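 Growth was measured after 48 h exposure to one concentration of compound in 96-well plates. Values under 10 count as active.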 A number with no mark means an inactive call. The source made the active and inactive calls.

What follows are compounds tested on MDA-MB-468 breast (assay: NCI-60 one-dose screen, 48 h (100 = growth as untreated, 0 = no growth, -100 = all killed)). Conditions: 10 µM unless noted.
With `Brc1ccc2[nH]cc(-c3nn4cc(-c5nccs5)nc4s3)c2c1` the growth was 51.2%.
With `CCOC(=O)C1=C(C)NC(SCc2nnc(-c3ccc(Cl)cc3)o2)=NC1c1ccc(Cl)cc1Cl` (stereo unspecified) the growth was 88.4%.
`O=C(c1ccccc1)C(Cl)C(Cl)c1ccccc1` (stereo unspecified) was tested, and the growth was 17.6%.
For `CCn1c(CN2CCN(Cc3ccccc3)CC2)nc2cc(NC(=O)c3cccs3)ccc21`, the growth was -86.6% (active).
Work on `CCOCc1nc2ccccc2c(=O)[nH]1` yielded a growth of 98.7%.
Work on `COC(=O)C1(C(=O)OC)C2C(=O)C3C(C21)C3(C(=O)OC(C)(C)C)C(=O)OC(C)(C)C` (stereo unspecified) yielded a growth of 99.4%.
For `Nc1ncnc2c1C(c1ccc(Br)cc1)c1sc3c(F)cccc3c1O2` (stereo unspecified), the growth was 103%.
Compound `N#Cc1ccc(O)c(C2=NCC(c3ccccc3)O2)c1` (stereo unspecified) has a growth of 32.3%.
In the case of `COc1ccc(-c2cc3c(C)nc(N)nc3n(C3CCC(OCCO)CC3)c2=O)cn1` (stereo unspecified), the growth is reported as -50% (active).
With `COc1cc(/C=N\NC(=O)CN2CCN(c3cc4c(cc3F)c(=O)c(C(=O)N/N=C/c3ccc(O)c(OC)c3)cn4C3CC3)CC2)ccc1O` the growth was -37.8% (active).
With `NS(=O)(=O)c1ccc(Nc2nc(N/N=C/CCc3ccccc3)nc(Nc3ccccc3)n2)cc1` the growth was 88.6%.
For `Cc1cc2nc3c4cc(N)ccc4n(CCN(C)C)c3nc2cc1C`, the growth was -5.6% (active).
`CN(C)C(=O)Oc1cccc([N+](C)(C)C)c1` showed a growth of 102%.
`Cc1cccc2nc3ccccc3c(Nc3ccc(NS(C)(=O)=O)cc3)c12` gave a growth of 67.9%.
Work on `O=C(c1ccc(OCCN2CCCCC2)cc1)c1c(-c2ccc(O)cc2)sc2cc(O)ccc12` yielded a growth of 57.7%.
With `CCOC(=O)C1=C(C(=O)c2ccc(Br)cc2)C(c2ccc(Br)cc2)NC(=S)N1` (stereo unspecified) the growth was 103%.
`C=C(C)[C@@H]1CC[C@]2(C(=O)NC(COC(=O)C(Cl)Cl)(COC(=O)C(Cl)Cl)COC(=O)C(Cl)Cl)CC[C@]3(C)[C@H](CC[C@@H]4[C@@]5(C)CC[C@H](OC(C)=O)C(C)(C)[C@@H]5CC[C@]43C)[C@@H]12` showed a growth of 61.7%.
`COc1ccc(S(=O)(=O)Oc2ccc(-c3sc4cc(OS(=O)(=O)c5ccc(OC)cc5)ccc4c3C(=O)c3ccc(OCCN4CCCCC4)cc3)cc2)cc1` showed a growth of 94.3%.
Work on `Cc1cc(SC#N)cc(C(C)(C)C)c1O` yielded a growth of 105%.
In the case of `O=C(NNC(=O)c1ccc(NC(=O)c2ccccn2)cc1)Nc1ccc2ccccc2c1`, the growth is reported as 119%.
`C(/C=C/c1ccccc1)=Nc1ccc(CCc2ccc(N=C/C=C/c3ccccc3)cc2)cc1` showed a growth of 83.3%.
In the case of `CCN(CC)c1ccc2cc(C(=O)NCCOCCOCCOCCn3cc(CCC(=O)Nc4ccc(C(=O)c5ccc(NC(=O)OC(C)(C)C)cc5)cc4)nn3)c(=O)oc2c1`, the growth is reported as 51.3%.
For `Cc1ccc(S(=O)(=O)c2nc(-c3ccccc3)oc2Sc2nc3ccccc3s2)cc1`, the growth was 52.1%.
`C/C1=C\CC[C@@]2(C)O[C@H]2[C@H]2OC(=O)C(CN3CCN(CC4C(=O)O[C@H]5[C@H]4CC/C(C)=C/CC[C@@]4(C)O[C@@H]54)CC3)[C@@H]2CC1` (stereo partly specified) showed a growth of 46.1%.
Work on `O=C(CSc1nnc(-c2ccc(Cl)cc2)o1)Nc1ccc(C(=O)/C=C/c2ccc(Cl)cc2)cc1` yielded a growth of 116%.
`CC[N+](C)(CC)CCO` gave a growth of 91.8%.
Compound `N#CCc1csc(Cc2ccccc2)n1` has a growth of 107%.
For `CCN(CC)CCCNC(=O)c1c2c(n3ccccc13)C(=O)c1ncccc1C2=O`, the growth was -70.1% (active).
`N#Cc1c(-c2cccs2)cc(-c2cnccn2)nc1SCC(=O)NNC(=S)Nc1ccc(F)cc1` was tested, and the growth was 122%.
Compound `O=C1Nc2ccc(F)cc2C12Nc1cc(Cl)ccc1S2` (stereo unspecified) has a growth of 107%.
For `C#C[C@@]1(O)[C@@H](CO)O[C@@H](n2cc(F)c3c(N)ncnc32)[C@@H]1O`, the growth was -46.2% (active).
`O=C1C[C@@H](c2ccccc2)Oc2c(Cc3ccccc3O)c(O)c(Cc3cc(Cc4cc(Cc5ccccc5O)ccc4O)ccc3O)c(O)c21` gave a growth of 101%.
Work on `Cc1c(F)cccc1NC(=O)c1sc2nc3c(cc2c1N)CCCCC3` yielded a growth of 14.8%.
With `CCCc1c(CC)c(=N)c2ccccc2n1C` the growth was 58.7%.
For `COc1cccc(/C=C2\Oc3cc(OCCCN4CCCC4)ccc3C2=O)c1OC`, the growth was 93.2%.
In the case of `N#Cc1ccc(-n2cnc(NC(=O)[C@H]3CCN(C#N)C3)c2)cc1`, the growth is reported as -38.1% (active).
